Pf growth 48h – P. falciparum growth inhibition at 48 hours (one generation); Potency, µM (highest dose often 28.7 µM), usual class: inhibitors; P. falciparum luciferase growth in erythrocytes, 48 h; 5.9% of 310,000 active; AID 504832
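Parasite viability was followed by luminescence of a genomically integrated firefly luciferase. Cultures held 0.1% parasitemia at 2% hematocrit (final), incubated under 5% CO2 at 37 C.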
LASV entry inh – Lassa virus entry inhibition | Lassa virus pseudotype entry inhibition, cell reporter | Potency, µM (highest dose often 37.9 µM), hits mostly inhibitors | 1.2% of 300,000 active; calls by dose curve; tested in HEK293 cells; note: nearly all actives have a fitted effect of over 50% in size
Pf growth 96h – P. falciparum growth inhibition at 96 hour, primary screen for plastid delayed-death inhibitors; P. falciparum luciferase reporter growth, 96 h; Potency, µM (doses to about 28.7 µM), hits mostly inhibitors; 6.9% of 320,000 active
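Luminescence readout: decreased luciferase signal marks inhibited growth of reporter-expressing P. falciparum in infected red cells (2% hematocrit, 0.05% parasitemia final), exposed to compound two generations (96 h, 37 C, 5% CO2).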
Shiga toxin inh – Shiga toxin inhibition | Vero cells, Shiga toxin protein synthesis inhibition reporter | inhibition, % at 38.7 µM | 9.2% of 290,000 active | AID 2315; in the data active = inhibition mostly above about 28%, no sharp cut-off; inactive = mostly below about 43%
Marburg entry inh – Marburg virus entry inhibition | Marburg virus pseudotyped entry inhibition, cell reporter | Potency, µM (top dose mostly 37.8 µM), hits mostly inhibitors | 1.8% of 300,000 active; calls by dose curve; tested in HEK293 cells
Cycloheximide cs – affects cycloheximide protein synthesis inhibition readout, counter-screen; max response, %; 12% of 300,000 active; AID 2314; cell reporter, cycloheximide protein synthesis inhibition counterscreen; in the data active = max response mostly above about 13%, no sharp cut-off; inactive = mostly below about 14%; note: read at 38.3 µM for the half of the compounds with a filed dose
Each line names hits and unclear results; the compound was inactive in the other large screens. Hits are enriched below; roughly 19% of the tested compounds scored in any of these assays. Unless noted, calls come from the whole dose curve; as a rule, active = well fitted inhibition curve with a large enough effect; inconclusive = small, poorly fitted or top-dose-only effect, or another doubt; inactive = no such curve, though single readings can be large or run the other way.

COc1ccc(CC(=O)N(CC2CCCO2)c2nc3ccccc3s2)cc1 (stereo not drawn)	Pf growth 96h inconclusive, Marburg entry inh inconclusive, Cycloheximide cs 27
C=CCN(c1ccccc1OC)S(=O)(=O)c1cccc(C(=O)OC2CCOC2=O)c1 (stereo not drawn)	none (no result: Pf growth 48h, Pf growth 96h, Shiga toxin inh, Cycloheximide cs)
Cc1ccc(O)c(C=Nc2cc(C)ccc2O)c1	Pf growth 48h inconclusive, Pf growth 96h inconclusive, Marburg entry inh inconclusive, Cycloheximide cs 15
COCCCNC(=O)c1ccc(Cn2c(=O)c3ccccc3n(Cc3cc(C)ccc3C)c2=O)cc1	Pf growth 48h 13µM, Marburg entry inh inconclusive (no result: Pf growth 96h)
COc1ccc(C(=O)c2coc3ccc(O)c(CN4CCOCC4)c23)cc1	Pf growth 48h inconclusive, Shiga toxin inh 38.1, Cycloheximide cs 13.3 (no result: LASV entry inh, Marburg entry inh)
COc1ccc(CN2CCOCCOCCOCC2)cc1	none
CS(=O)(=O)c1ccc(Cl)c(NC(=O)COC(=O)CCN=C2NS(=O)(=O)c3ccccc32)c1	none (no result: Shiga toxin inh, Cycloheximide cs)
COC(=O)c1cccc(/C=N/NC(N)=S)c1O	Pf growth 48h inconclusive, Pf growth 96h inconclusive, Cycloheximide cs 27 (no result: LASV entry inh, Marburg entry inh)
CC(C)(C)C(=O)/C=c1\[nH]c(=O)/c(=C\c2ccccc2F)s1	none
O=C1NC(=O)N(c2ccccc2)C(=O)/C1=C/c1ccc2c(c1)Cc1ccccc1-2	none (no result: LASV entry inh, Marburg entry inh)
COc1ccc(C(=O)Nc2nc3ccccc3s2)c(OC)c1	Pf growth 48h inconclusive, LASV entry inh inconclusive, Pf growth 96h 13µM, Marburg entry inh inconclusive
O=C1c2ccccc2NC(c2ccc(-c3ccc(F)cc3)o2)N1O (stereo not drawn)	none (no result: LASV entry inh, Shiga toxin inh, Marburg entry inh, Cycloheximide cs)
O=C(COc1ccccc1)NCCc1csc(-c2ccc(Cl)cc2)n1	none (no result: Pf growth 48h, Pf growth 96h, Shiga toxin inh, Marburg entry inh, Cycloheximide cs)
COc1ccc(NC(=O)CCOc2ccccc2)cc1	LASV entry inh inconclusive, Shiga toxin inh 117, Marburg entry inh inconclusive, Cycloheximide cs 65
CC(C)(C)c1ccc(/C=C/C(=O)N2CCc3ccccc3C2)cc1	Pf growth 48h 0.93µM, Pf growth 96h 0.74µM
COc1ccc(NC(=S)N2CCC(N(C)CC3CCCO3)CC2)cc1Cl (stereo not drawn)	Pf growth 96h 6.57µM, Marburg entry inh inconclusive
Cc1cc(NC(=O)CSc2nnc(-c3cccnc3)n2C)no1	none
COc1ccc(OC)c(CNc2ccc3c(c2)nc(C)n3C)c1	Pf growth 96h inconclusive, Cycloheximide cs 9.4
COc1ccc(C2/C=C\CN(C(=O)c3ccccc3)C(C)C(=O)N2Cc2ccc(F)cc2)cc1 (stereo not drawn)	none (no result: Pf growth 48h, LASV entry inh, Pf growth 96h, Marburg entry inh)
CCOC(=O)CC(=O)CSc1nnc(Cn2c(=O)sc3ccccc32)n1C	none
c1ccc(Cc2nn3c(C4COc5ccccc5O4)nnc3s2)cc1 (stereo not drawn)	Shiga toxin inh 72, Cycloheximide cs 33 (no result: Pf growth 96h)
CC(OC(=O)/C=C/c1ccc(Br)cc1)C(=O)N1CCOCC1 (stereo not drawn)	none (no result: Shiga toxin inh, Cycloheximide cs)
Cc1c(Cc2ccccc2)c(=O)oc2c(C)c(OC(C)C(=O)NCC3CCC(C(=O)O)CC3)ccc12 (stereo not drawn)	Pf growth 48h inconclusive, Pf growth 96h 13.1µM (no result: LASV entry inh, Marburg entry inh)
COc1ccc2nc(C)cc(Nc3ccccc3O)c2c1	Pf growth 48h inconclusive, Pf growth 96h inconclusive, Marburg entry inh inconclusive
CCCCCOC(=O)Nc1nc(=O)n(C2O[C@H](C)[C@@H](O)[C@@H]2O)cc1F (stereo partly drawn)	Pf growth 96h inconclusive (no result: LASV entry inh, Shiga toxin inh, Marburg entry inh, Cycloheximide cs)
CC(C)N(Cc1ccccc1)C(=O)CN1C(=O)COc2ccc(S(=O)(=O)NC3CCCC3)cc21	Pf growth 48h 5.2µM, Pf growth 96h inconclusive, Marburg entry inh inconclusive
COc1ccc(C(=O)C2CCCN(C(=O)c3cc(C)nc(C)n3)C2)cc1OC (stereo not drawn)	Shiga toxin inh 50
CC1CN(S(=O)(=O)c2cccc(C(=O)Nc3ccccc3N3CCOCC3)c2)CC(C)O1 (stereo not drawn)	Pf growth 48h 13.1µM, Pf growth 96h inconclusive, Marburg entry inh inconclusive (no result: Shiga toxin inh, Cycloheximide cs)
COc1ccc(OC)c(C(=O)CSc2nc3c(c(=O)n(C)c(=O)n3C)n2C(C)C)c1	Pf growth 96h 15µM
CCN(CC)CCOC(=O)c1ccc(N/C=C(/C#N)c2nc(-c3cc4ccccc4oc3=O)cs2)cc1	Pf growth 48h 0.083µM, LASV entry inh inconclusive, Pf growth 96h 0.15µM
CC(C)CCN1CCN(Cc2ccsc2)CC1CCO (stereo not drawn)	Pf growth 96h 13.1µM (no result: LASV entry inh, Marburg entry inh)
CCOC(=O)C1(S(=O)(=O)c2ccc(Cl)cc2)CCN(Cc2ccc(Cl)cc2)CC1	Pf growth 48h inconclusive, LASV entry inh inconclusive, Marburg entry inh inconclusive
CC(C)(Oc1ccc(Cl)cc1)C(=O)Nc1cccc(S(=O)(=O)NC2=NCCC2)c1	Pf growth 48h inconclusive (no result: LASV entry inh, Shiga toxin inh, Marburg entry inh, Cycloheximide cs)
O=C(NC1CCCCCC1)c1cccc(COCC(F)(F)F)c1	Shiga toxin inh active, Marburg entry inh inconclusive, Cycloheximide cs 22
CC1CCCN(CCCNC(=O)C2CCCN(c3ncnc4c3nc3n4CCCCC3)C2)C1 (stereo not drawn)	Pf growth 48h inconclusive, Pf growth 96h inconclusive, Marburg entry inh inconclusive
O=C(CNC(=O)c1cccs1)OCc1c(F)cccc1Cl	Shiga toxin inh 103.0, Cycloheximide cs 48.4
CN1CCSc2ccc(C(=O)Nc3ccc(Cl)cc3)cc21	Shiga toxin inh 59, Marburg entry inh inconclusive, Cycloheximide cs 37
CC12CCC(=O)N1C(C(=O)NNC(=O)c1ccccc1Cl)CS2 (stereo not drawn)	none (no result: LASV entry inh, Shiga toxin inh, Marburg entry inh, Cycloheximide cs)
Cc1ccc(O)c(NC(=O)c2ccccc2-c2ccccc2C(=O)O)c1	Pf growth 96h inconclusive (no result: Shiga toxin inh)
O=P1(O)Oc2c(-c3ccccc3)cc3ccccc3c2-c2c(c(-c3ccccc3)cc3ccccc23)O1	none (no result: Pf growth 48h, LASV entry inh, Pf growth 96h, Shiga toxin inh, Cycloheximide cs)
CC(=O)Nc1nnc(SCc2cc(=O)c3cccc(C)c3[nH]2)s1	none (no result: Pf growth 48h, Pf growth 96h, Shiga toxin inh, Marburg entry inh, Cycloheximide cs)
CCOc1ccc(CC(=O)Nc2sc(Cc3ccccc3)c(C)c2C(N)=O)cc1OCC	Pf growth 48h inconclusive, Pf growth 96h 9.28µM
COc1cc(OC)c(OC)cc1/C=C1\CCC(C2CCCC2)C1=O (stereo not drawn)	none (no result: LASV entry inh, Marburg entry inh)
O=C(NCC1CCCO1)c1cccc2ccccc12 (stereo not drawn)	Pf growth 96h inconclusive
COc1cc(NS(=O)(=O)c2ccc(NS(=O)(=O)c3ccc(C)cc3)cc2)nc(OC)n1	Pf growth 96h 1.9µM (no result: LASV entry inh)
Cc1cccc(NC(=O)CCOc2ccccc2)c1	LASV entry inh inconclusive (no result: Pf growth 48h, Pf growth 96h)
CNC(=O)CN(c1ccc(F)cc1)S(=O)(=O)c1cc(C)ccc1OC	Pf growth 96h inconclusive (no result: Pf growth 48h)
CCCCNc1nc(N)nc(-c2cc(Cl)ccc2O)n1	LASV entry inh inconclusive, Shiga toxin inh 79, Marburg entry inh inconclusive, Cycloheximide cs 74
CC(C)(CO)NC(=O)CC1C(=O)NCCN1Cc1ccc(-c2ccccc2)cc1 (stereo not drawn)	Pf growth 48h inconclusive, Pf growth 96h inconclusive
O=S(=O)([N-]c1nc2ccccc2nc1-[n+]1ccccc1)c1ccccc1	none
COc1cc(/C=N/Nc2ccc(S(N)(=O)=O)cc2[N+](=O)[O-])cc(OC)c1O	none (no result: LASV entry inh, Marburg entry inh)
COc1ccccc1-c1nn2c(C3COc4ccccc4O3)nnc2s1 (stereo not drawn)	Pf growth 96h 3.7µM
